Measured values reported in PubChem BioAssay (EPA / NIEHS).
Values joined by “and” are separate entries in the source; they are usually repeats but may differ in a detail not shown here. Equal values may be shown once. Where a structure was tested more than once in an assay, its records may differ in their call. Active and inactive are the calls of the source. The calls were made as follows: active = hit-call score of the fitted dose curve at least 0.9, where 1 is the maximum; inactive = score below 0.9.

target: Transcription factor Sp1 (Homo sapiens) (UniProt P08047); experiment: ATG_Sp1_CIS: Attagene CIS-FACTORIAL HepG2 Assay for human Specificity Protein 1 (Sp1) (AID 2282961); conditions: HepG2 Sp1 cis-reporter transcription, actives raise or lower the signal
Sequence (P08047 whole entry, looked up): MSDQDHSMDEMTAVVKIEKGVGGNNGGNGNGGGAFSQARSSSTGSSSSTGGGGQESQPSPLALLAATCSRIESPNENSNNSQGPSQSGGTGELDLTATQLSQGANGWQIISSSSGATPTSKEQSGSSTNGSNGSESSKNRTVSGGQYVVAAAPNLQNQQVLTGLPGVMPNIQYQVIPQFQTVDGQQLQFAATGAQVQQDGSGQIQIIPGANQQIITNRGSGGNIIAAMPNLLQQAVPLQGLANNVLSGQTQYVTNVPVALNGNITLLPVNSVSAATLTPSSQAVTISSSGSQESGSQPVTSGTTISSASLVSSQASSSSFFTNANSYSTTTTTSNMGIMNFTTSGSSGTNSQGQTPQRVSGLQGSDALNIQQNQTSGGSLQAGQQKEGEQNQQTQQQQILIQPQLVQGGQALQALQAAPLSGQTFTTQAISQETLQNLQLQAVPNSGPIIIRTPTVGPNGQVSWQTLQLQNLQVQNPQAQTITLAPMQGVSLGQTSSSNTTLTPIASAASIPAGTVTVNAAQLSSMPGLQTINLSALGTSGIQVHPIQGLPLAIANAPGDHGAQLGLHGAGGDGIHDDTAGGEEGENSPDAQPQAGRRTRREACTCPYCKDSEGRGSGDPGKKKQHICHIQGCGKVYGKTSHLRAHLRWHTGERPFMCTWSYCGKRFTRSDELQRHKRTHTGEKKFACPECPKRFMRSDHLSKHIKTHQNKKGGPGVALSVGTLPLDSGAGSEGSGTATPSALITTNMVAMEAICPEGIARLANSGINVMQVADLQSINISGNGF
Experimental: ATG_CIS is a cell-based, multiplexed-readout assay that uses HepG2, a human liver cell line, with measurements taken at 24 hours after chemical dosing in a 24-well plate.ATG_Sp1_CIS is one of 52 assay component(s) measured or calculated from the ATG_CIS assay. It is designed to make measurements of mRNA induction, a form of inducible reporter, as detected with fluorescence intensity signals by Reverse transcription polymerase chain reaction (RT-PCR) and Capillary electrophoresis technology.Data from the assay component ATG_Sp1_CIS was analyzed into 1 assay endpoint. This assay endpoint, ATG_Sp1_CIS, was analyzed with bidirectional fitting relative to DMSO as the negative control and baseline of activity. Using a type of inducible reporter, measures of mRNA for gain or loss-of-signal activity can be used to understand the reporter gene at the transcription factor-level as they relate to the gene SP1. Furthermore, this assay endpoint can be referred to as a primary readout, because this assay has produced multiple assay endpoints where this one serves a reporter gene function. To generalize the intended target to other relatable targets, this assay endpoint is annotated to the dna binding intended target family, where the subfamily is zinc finger.
Human liver HepG2 cells are transiently transfected with multiple reporter transcription units (MRTUs) in 6-well plates using FuGene 6 reagent (Roche; 3 ml FuGene/1 mg DNA). The MRTU constructs are regulated by a cis-regulating element (promoter). […] A major difference between the CIS and TRANS system is that in CIS activities of endogenous TFs are measured, whereas the TRANS assay evaluates changes in activities of exogenous, chimeric NR-Gal4 proteins. […] At the end of 24 hour incubation, total RNA was isolated using TriZol reagent (Invitrogen). The isolated RNA is then reverse-transcribed using oligo(dT) primer and Mo-MLV reverse transcriptase (Invitrogen) with DNAse I (Ambion) treatment for 30 min. The one-tenth of the produced cDNA was amplified by PCR using Taq DNA polymerase (Invitrogen) and two reporter sequence-specific primers. The PCR products were fluorescently labeled by primer extension with 6-arboxyfluorescein (6-FAM) 5'-labeled reporter sequence-specific primer (2 min at 95 C, 20 s at 68 C and 10 min at 72 C) and these products were digested with 5U of HpaI (New England Biolabs) for 2h at 37 C. The fragments were purified using Qiaquick PCR columns (Qiagen), analyzed on an ABI 3130xL genetic analyzer (Applied Biosystems) with peak positions identified by using a set of X-rhodamine (ROX)-labeled MapMarker1000 molecular weight standards (BioVentures). The raw capillary electrophoresis data was processed using Attagraph software (Attagene).

outcome, inactive:
CCCC(=O)O
O=C(O)c1[nH]n(-c2ccc(S(=O)(=O)O)cc2)c(=O)c1N=Nc1ccc(S(=O)(=O)O)cc1
O=C1c2c(O)cccc2Cc2cccc(O)c21
CCCC[C@H]1CN(CC2CCOCC2)C(=O)OC12CCN(C1(C)CCN(C(=O)c3c(C)ncnc3C)CC1)CC2
CCCCC(CC)CO (stereo not given)
O=C(NS(=O)(=O)/C=C/c1cccs1)c1ccc(F)cc1Br
CS(=O)(=O)c1ccc([C@@H](C[C@H]2CCC(=O)C2)C(=O)Nc2cnccn2)cc1Cl
Cn1cnc2c1c(=O)[nH]c(=O)n2C
CCCCC(CC)COP(=O)(OCC(CC)CCCC)OCC(CC)CCCC (stereo not given)
CCOCCOCCO
Cc1c(C)c2c(c(C)c1O)CCC(C)(COc1ccc(CC3SC(=O)NC3=O)cc1)O2 (stereo not given)
C/C=C/c1ccc(OC)cc1
O=[Si]=O
O=C(O)c1cccnc1
Cc1cn([C@H]2C=C[C@@H](CO)O2)c(=O)[nH]c1=O
CC(=O)O[C@]1(C(C)=O)CC[C@H]2[C@@H]3C=C(Cl)C4=CC(=O)[C@@H]5C[C@@H]5[C@]4(C)[C@H]3CC[C@@]21C
CC(=O)OCC(COC(C)=O)OC(C)=O
CC(C)c1cccc(C(C)C)c1
CCC(C)N(C)C(=O)c1cc2ccccc2c(-c2ccccc2Cl)n1 (stereo not given)
CC(C)c1cccc(C(C)C)c1NC(=O)NS(=O)(=O)c1cc(C(C)(C)O)co1
O=C(Oc1ccccc1)c1cccc(C(=O)Oc2ccccc2)c1
CCCCCCCCCCCCCCCCO
O=Cc1ccccc1C=O
CC(C)(C)c1ccccc1
CC(=O)CC(c1ccccc1)c1c(O)c2ccccc2oc1=O (stereo not given)
CO[C@@H]1COCC[C@@H]1N[C@@H]1CC[C@@](C(=O)N2CCc3ncc(C(F)(F)F)cc3C2)(C(C)C)C1
Cc1occc(=O)c1O
CCCCc1nc2cccnc2n1Cc1ccc(-c2ccccc2-c2nnn[nH]2)cc1
Nc1nc(=S)c2[nH]cnc2[nH]1
CC(C)OC(=O)C(C)(C)Oc1ccc(C(=O)c2ccc(Cl)cc2)cc1
COc1ccc(OC(F)(F)F)cc1CN[C@H]1CCCN[C@H]1c1ccccc1
CCCCCCCCCCCCCCOS(=O)(=O)O
CC(C)(O)c1ccc(CNC(=O)c2cccnc2Oc2ccc(F)cc2)cc1
CSc1ccc(Oc2ccc(S(N)(=O)=O)cc2CN(C)C)cc1C
CCc1nc(N)nc(N)c1-c1ccc(Cl)cc1

AC50, active:
O=C1OC(c2ccc(O)cc2)(c2ccc(O)cc2)c2ccccc21 41.2 µM
S=c1[nH]c2ccccc2s1 42.5 µM
CC(=O)O[C@]1(C(C)=O)CC[C@H]2[C@@H]3C=C(Cl)C4=CC(=O)[C@@H]5C[C@@H]5[C@]4(C)[C@H]3CC[C@@]21C 154 µM and 170 µM
O=C(N[C@@H](c1ccccc1)[C@@H]1CCCCN1)c1cccc(C(F)(F)F)c1Cl 42.7 µM
CCc1cc(C2=C(C(=O)O)N(c3ccccc3C(F)(F)F)S(=O)(=O)c3ccccc32)cc2c1OCO2 59 µM
